What all share (assay): DAPPL (digital affinity profiling via proximity ligation, sequencing); 10 mM Tris-HCl pH 7.5, 50 mM NaCl, 1 mM DTT, 4% glycerol, room temperature, 30 min; GST-TFs on glutathione beads, 16-mer random dsDNA library, 0.1% formaldehyde crosslink after washing; high values mean tight binding
For assay [1], the target named is T1, FLI1 (Homo sapiens, UniProt Q01543 1-452).
T1 sequence: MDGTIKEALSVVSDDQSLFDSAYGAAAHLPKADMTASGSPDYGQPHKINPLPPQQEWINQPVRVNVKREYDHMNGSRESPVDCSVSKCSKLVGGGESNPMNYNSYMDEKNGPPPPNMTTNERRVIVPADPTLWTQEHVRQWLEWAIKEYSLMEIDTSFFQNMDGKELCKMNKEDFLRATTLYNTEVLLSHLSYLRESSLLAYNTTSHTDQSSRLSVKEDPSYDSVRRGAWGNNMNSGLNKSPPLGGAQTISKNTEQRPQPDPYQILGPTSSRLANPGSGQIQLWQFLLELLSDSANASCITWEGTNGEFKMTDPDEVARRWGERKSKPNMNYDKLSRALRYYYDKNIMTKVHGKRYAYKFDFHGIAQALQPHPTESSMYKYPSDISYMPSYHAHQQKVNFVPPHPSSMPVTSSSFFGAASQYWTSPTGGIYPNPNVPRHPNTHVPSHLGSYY
The conditions noted are these: protein: recombinant; tags: N-terminal GST; dsDNA, one strand shown. In short, it runs like this: (§1)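 Pools were built from human transcription factors expressed in yeast as GST fusions, captured on glutathione beads and DNA-barcoded, along with a tag-only sample. Incubation with 200 nmole of a 16-mer random double-stranded DNA library lasted 30 min at room temperature in Tris/NaCl/DTT/glycerol buffer, and was followed by washing, 0.1% formaldehyde crosslinking, proximity ligation, PCR amplification and Illumina NextSeq500 sequencing. Binding signal is the quotient of each hexamer's read frequency for a factor and its frequency for the tag-only sample.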

Assay [2] addresses T2, ELK1 (Homo sapiens, UniProt P19419 1-428).
T2 sequence: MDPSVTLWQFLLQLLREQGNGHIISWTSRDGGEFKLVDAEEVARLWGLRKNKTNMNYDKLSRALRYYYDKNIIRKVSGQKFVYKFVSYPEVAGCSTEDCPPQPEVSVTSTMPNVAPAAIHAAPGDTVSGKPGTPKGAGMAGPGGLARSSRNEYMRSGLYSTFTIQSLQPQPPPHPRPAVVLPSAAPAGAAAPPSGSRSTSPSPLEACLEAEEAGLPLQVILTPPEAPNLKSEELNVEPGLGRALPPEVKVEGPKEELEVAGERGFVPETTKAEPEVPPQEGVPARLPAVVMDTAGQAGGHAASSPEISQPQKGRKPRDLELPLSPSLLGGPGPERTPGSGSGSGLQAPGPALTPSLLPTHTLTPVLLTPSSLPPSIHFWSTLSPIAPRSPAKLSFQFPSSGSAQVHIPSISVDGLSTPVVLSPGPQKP
Conditions: protein: recombinant; tags: N-terminal GST; dsDNA, one strand shown. An outline of the steps:
as §1

Assay [3] deals with T3, GABPA (Homo sapiens, UniProt Q06546 1-454).
T3 sequence: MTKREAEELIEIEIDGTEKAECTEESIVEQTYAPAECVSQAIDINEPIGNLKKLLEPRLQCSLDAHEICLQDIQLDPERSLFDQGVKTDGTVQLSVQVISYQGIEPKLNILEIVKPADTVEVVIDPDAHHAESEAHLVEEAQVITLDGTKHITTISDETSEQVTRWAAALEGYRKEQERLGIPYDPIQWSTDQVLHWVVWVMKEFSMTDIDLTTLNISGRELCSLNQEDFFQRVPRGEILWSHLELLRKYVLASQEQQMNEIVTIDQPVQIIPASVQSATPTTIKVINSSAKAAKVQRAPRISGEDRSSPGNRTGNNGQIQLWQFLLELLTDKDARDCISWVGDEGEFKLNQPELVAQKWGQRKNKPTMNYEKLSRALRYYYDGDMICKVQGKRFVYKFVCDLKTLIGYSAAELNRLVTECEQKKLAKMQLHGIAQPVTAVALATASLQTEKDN
Conditions: protein: recombinant; tags: N-terminal GST; dsDNA, one strand shown. An outline of the steps: as §1

In assay [4] the target is T4, ERG (Homo sapiens, UniProt P11308 1-479).
T4 sequence: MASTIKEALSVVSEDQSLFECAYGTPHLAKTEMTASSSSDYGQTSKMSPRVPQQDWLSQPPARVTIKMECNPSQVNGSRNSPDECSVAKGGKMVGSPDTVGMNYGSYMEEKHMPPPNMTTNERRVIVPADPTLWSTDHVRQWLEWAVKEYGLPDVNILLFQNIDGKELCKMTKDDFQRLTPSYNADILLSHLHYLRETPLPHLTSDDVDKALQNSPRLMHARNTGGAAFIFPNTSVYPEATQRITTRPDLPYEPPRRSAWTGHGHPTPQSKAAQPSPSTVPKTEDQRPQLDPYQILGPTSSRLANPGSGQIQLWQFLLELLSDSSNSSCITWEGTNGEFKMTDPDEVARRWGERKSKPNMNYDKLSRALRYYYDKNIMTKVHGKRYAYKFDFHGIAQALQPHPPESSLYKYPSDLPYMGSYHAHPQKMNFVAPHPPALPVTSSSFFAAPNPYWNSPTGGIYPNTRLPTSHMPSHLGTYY
Conditions: protein: recombinant; tags: N-terminal GST; dsDNA, one strand shown. In short, it runs like this: as §1

Assay [5] addresses ELF1 (Homo sapiens, UniProt P32519 1-619). Conditions: protein: recombinant; tags: N-terminal GST; dsDNA, one strand shown. In short, it runs like this: as §1
For assay [6], the target named is T5, EHF (Homo sapiens, UniProt Q9NZC4 1-300).
T5 sequence: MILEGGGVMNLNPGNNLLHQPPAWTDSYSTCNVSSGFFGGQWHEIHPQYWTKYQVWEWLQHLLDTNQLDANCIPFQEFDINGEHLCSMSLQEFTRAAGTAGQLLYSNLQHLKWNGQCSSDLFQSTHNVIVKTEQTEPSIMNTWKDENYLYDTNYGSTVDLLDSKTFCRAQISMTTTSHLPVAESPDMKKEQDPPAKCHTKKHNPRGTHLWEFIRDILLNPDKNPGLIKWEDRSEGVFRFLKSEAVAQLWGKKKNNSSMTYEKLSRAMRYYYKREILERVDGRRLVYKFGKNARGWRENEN
The conditions noted are these: protein: recombinant; tags: N-terminal GST; dsDNA, one strand shown. An outline of the steps: as §1

In assay [7] the target is SPI1 (Homo sapiens, UniProt P17947 1-270). The conditions noted are these: protein: recombinant; tags: N-terminal GST; dsDNA, one strand shown. In short, it runs like this: as §1
In assay [8] the target is SPIB (Homo sapiens, UniProt Q01892 1-262). Conditions: protein: recombinant; tags: N-terminal GST; dsDNA, one strand shown. An outline of the steps:
as §1

Assay [9] concerns the target T6, ELK3 (Homo sapiens, UniProt P41970 1-407).
T6 sequence: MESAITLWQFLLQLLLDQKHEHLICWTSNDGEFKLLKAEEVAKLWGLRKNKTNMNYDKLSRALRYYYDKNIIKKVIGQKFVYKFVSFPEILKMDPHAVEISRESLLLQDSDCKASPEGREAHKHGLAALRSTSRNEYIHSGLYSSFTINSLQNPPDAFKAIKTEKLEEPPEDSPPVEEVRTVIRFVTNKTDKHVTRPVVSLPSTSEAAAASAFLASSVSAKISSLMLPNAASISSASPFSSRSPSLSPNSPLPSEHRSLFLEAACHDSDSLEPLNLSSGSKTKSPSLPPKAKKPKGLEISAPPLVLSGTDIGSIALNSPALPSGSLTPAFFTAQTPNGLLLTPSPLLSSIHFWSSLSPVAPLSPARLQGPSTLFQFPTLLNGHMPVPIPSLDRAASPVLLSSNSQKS
Conditions: protein: recombinant; tags: N-terminal GST; dsDNA, one strand shown. An outline of the steps:
as §1

In assay [10] the target is T7, FEV (Homo sapiens, UniProt Q99581 1-238).
T7 sequence: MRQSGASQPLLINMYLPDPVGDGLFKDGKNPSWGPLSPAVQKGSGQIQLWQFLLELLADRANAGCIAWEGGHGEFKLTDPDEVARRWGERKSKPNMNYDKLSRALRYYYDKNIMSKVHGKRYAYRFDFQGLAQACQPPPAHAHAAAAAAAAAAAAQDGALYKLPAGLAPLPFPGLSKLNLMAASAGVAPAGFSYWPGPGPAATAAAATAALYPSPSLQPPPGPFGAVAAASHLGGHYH
The conditions noted are these: protein: recombinant; tags: N-terminal GST; dsDNA, one strand shown. In short, it runs like this:
as §1

Assay [11] deals with ETV5 (Homo sapiens, UniProt P41161 1-510). The conditions noted are these: protein: recombinant; tags: N-terminal GST; dsDNA, one strand shown. An outline of the steps:
as §1

In assay [12] the target is HSF1 (Homo sapiens, UniProt Q00613 1-529). Conditions: protein: recombinant; tags: N-terminal GST; chain copies: 3; dsDNA, one strand shown. An outline of the steps:
as §1

Assay [13] deals with T8, SPIC (Homo sapiens, UniProt Q8N5J4 1-248).
T8 sequence: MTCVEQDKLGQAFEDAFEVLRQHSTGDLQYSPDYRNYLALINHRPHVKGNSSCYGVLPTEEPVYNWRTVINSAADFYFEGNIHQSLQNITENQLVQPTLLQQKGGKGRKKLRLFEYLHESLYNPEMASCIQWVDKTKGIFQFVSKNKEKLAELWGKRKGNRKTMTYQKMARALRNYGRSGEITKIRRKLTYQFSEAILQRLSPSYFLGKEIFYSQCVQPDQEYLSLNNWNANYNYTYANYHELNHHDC
Conditions: protein: recombinant; tags: N-terminal GST; dsDNA, one strand shown. An outline of the steps:
as §1

The target of assay [14] is ELF4 (Homo sapiens, UniProt Q99607 1-663). The conditions noted are these: protein: recombinant; tags: N-terminal GST; dsDNA, one strand shown. An outline of the steps: as §1
Sequence of ELF4 (Q99607 whole entry): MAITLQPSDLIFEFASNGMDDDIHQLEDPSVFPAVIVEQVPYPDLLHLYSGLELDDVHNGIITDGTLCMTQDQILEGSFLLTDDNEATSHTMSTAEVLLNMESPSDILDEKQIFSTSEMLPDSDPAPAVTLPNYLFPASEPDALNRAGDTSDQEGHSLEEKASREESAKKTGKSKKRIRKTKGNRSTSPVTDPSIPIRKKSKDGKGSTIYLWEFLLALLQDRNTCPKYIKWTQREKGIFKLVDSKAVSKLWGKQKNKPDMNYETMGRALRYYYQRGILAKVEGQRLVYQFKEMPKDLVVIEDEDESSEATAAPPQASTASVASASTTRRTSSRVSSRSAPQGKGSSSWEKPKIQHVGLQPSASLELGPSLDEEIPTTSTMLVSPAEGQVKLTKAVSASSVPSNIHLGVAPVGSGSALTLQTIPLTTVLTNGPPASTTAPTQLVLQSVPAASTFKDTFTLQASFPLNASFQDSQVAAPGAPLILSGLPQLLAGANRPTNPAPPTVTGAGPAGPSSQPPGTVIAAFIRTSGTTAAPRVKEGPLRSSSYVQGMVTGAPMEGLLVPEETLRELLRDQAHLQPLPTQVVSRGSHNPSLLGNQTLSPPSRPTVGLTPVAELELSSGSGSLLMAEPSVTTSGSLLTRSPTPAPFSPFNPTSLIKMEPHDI
In assay [15] the target is T9, ELK4 (Homo sapiens, UniProt P28324-2 1-405).
T9 sequence: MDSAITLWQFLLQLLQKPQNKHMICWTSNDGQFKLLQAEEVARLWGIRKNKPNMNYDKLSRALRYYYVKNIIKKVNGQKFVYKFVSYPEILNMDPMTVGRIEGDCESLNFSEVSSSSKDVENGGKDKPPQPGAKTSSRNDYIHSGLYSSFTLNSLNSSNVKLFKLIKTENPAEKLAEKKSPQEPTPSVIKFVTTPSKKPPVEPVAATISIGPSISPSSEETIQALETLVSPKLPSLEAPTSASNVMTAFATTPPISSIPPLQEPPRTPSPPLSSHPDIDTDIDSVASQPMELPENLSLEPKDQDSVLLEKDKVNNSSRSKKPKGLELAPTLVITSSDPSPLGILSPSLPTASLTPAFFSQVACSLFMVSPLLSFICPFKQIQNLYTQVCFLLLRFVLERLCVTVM
The conditions noted are these: protein: recombinant; tags: N-terminal GST; dsDNA, one strand shown. In short, it runs like this:
as §1

Assay [16] deals with T10, ETV2 (Homo sapiens, UniProt O00321 1-342).
T10 sequence: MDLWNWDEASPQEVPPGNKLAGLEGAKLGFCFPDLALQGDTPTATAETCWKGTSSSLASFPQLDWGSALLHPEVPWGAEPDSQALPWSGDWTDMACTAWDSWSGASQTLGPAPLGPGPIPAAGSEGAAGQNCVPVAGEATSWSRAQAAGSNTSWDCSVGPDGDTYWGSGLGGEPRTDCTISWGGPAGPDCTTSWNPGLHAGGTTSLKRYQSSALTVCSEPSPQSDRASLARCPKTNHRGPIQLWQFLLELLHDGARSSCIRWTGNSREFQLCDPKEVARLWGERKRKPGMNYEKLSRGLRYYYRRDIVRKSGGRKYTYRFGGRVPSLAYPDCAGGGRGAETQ
Conditions: protein: recombinant; tags: N-terminal GST; dsDNA, one strand shown. An outline of the steps:
as §1

Assay [17] concerns the target T11, ELF3 (Homo sapiens, UniProt P78545 1-371).
T11 sequence: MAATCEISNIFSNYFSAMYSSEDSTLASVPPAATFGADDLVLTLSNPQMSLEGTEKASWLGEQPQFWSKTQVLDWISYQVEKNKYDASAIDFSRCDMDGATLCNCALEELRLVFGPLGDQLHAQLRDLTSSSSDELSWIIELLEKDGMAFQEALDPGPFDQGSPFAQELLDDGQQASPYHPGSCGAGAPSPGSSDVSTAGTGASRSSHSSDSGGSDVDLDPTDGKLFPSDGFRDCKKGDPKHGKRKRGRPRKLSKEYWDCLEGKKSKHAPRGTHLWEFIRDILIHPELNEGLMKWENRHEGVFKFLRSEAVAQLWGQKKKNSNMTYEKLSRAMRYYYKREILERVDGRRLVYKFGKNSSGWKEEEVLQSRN
The conditions noted are these: protein: recombinant; tags: N-terminal GST; dsDNA, one strand shown. In short, it runs like this:
as §1

Assay [18] deals with ETV1 (Homo sapiens, UniProt P50549 1-477). The conditions noted are these: protein: recombinant; tags: N-terminal GST; dsDNA, one strand shown. In short, it runs like this:
as §1

Sequence of HSF1 (Q00613 whole entry): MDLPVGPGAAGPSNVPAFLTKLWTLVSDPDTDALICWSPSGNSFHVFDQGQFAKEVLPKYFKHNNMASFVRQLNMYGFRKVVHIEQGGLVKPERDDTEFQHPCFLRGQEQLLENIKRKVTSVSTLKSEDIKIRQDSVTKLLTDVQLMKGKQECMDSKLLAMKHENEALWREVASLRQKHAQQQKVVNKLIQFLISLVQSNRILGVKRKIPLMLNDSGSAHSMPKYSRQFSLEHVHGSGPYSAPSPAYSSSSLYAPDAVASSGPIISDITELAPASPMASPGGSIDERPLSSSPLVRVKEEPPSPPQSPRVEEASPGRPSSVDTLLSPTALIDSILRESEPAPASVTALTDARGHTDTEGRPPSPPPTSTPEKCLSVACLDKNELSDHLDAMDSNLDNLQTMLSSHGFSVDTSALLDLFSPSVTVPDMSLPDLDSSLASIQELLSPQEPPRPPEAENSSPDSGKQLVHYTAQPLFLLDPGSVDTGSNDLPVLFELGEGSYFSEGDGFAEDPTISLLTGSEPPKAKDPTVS
Sequence of ETV5 (P41161 whole entry): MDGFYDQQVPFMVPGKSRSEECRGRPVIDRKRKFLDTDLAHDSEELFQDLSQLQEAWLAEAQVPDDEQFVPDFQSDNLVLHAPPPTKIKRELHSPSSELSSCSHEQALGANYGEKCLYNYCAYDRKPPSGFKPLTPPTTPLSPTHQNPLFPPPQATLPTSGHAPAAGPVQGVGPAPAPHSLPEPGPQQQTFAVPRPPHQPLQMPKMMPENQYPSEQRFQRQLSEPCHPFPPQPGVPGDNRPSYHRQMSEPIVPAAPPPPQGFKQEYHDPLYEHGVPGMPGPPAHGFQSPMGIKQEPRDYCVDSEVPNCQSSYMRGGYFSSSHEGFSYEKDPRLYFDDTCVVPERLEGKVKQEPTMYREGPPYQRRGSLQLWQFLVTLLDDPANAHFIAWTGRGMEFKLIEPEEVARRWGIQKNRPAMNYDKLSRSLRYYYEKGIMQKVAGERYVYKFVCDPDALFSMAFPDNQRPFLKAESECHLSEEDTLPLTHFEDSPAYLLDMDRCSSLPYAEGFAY
Sequence of SPIB (Q01892 whole entry): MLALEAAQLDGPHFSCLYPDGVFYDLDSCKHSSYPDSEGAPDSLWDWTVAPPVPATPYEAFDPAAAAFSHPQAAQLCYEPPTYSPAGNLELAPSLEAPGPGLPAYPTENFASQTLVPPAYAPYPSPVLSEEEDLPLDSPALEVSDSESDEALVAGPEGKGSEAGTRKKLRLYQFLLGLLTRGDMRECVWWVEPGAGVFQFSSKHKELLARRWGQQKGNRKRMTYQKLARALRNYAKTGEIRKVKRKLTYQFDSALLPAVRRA
Sequence of ETV1 (P50549 whole entry): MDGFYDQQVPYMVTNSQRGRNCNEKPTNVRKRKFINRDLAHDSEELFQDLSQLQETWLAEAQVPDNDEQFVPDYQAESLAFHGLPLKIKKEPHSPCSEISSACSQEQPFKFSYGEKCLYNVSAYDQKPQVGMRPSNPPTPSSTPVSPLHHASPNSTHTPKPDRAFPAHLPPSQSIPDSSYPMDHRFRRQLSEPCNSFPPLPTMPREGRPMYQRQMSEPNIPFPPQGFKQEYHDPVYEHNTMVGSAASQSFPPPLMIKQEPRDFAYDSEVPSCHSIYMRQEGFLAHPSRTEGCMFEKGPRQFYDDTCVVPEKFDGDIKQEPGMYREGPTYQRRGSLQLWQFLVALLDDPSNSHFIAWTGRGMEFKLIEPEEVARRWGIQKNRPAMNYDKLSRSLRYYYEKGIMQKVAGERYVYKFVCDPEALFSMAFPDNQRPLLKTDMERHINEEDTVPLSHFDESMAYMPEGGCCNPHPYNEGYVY
Sequence of ELF1 (P32519 whole entry): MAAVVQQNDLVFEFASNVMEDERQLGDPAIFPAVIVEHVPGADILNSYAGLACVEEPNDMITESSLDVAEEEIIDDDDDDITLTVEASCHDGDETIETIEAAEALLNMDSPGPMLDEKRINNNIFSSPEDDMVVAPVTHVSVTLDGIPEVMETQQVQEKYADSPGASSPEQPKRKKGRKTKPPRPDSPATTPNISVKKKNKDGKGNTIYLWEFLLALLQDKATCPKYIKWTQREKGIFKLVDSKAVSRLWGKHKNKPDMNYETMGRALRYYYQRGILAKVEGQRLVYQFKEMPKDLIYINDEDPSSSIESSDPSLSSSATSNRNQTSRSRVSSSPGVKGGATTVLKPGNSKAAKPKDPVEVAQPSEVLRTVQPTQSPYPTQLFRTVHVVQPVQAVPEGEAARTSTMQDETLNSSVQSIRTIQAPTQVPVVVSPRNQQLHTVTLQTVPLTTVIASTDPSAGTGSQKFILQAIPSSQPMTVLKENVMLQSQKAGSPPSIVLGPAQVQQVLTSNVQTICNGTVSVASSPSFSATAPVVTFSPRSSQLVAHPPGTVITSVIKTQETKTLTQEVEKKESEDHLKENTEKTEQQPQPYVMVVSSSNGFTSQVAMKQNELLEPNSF

In the case of ACGTAC, the binding signal is 1.24 fold enrichment (6-mer frequency, TF over GST control) in assay [1]; 1.16 fold enrichment (6-mer frequency, TF over GST control) in assay [2]; 1.13 fold enrichment (6-mer frequency, TF over GST control) in [3]; 1.08 fold enrichment (6-mer frequency, TF over GST control) in assay [4]; 1.16 fold enrichment (6-mer frequency, TF over GST control) in [5]; 1.15 fold enrichment (6-mer frequency, TF over GST control) in assay [6]. Further, the binding signal in [7] is 1.18 fold enrichment (6-mer frequency, TF over GST control); in assay [8], 1.11 fold enrichment (6-mer frequency, TF over GST control); in assay [9] it was 1.19 fold enrichment (6-mer frequency, TF over GST control); in assay [10], 1.17 fold enrichment (6-mer frequency, TF over GST control); in assay [11], 1.21 fold enrichment (6-mer frequency, TF over GST control); in [12], 1.04 fold enrichment (6-mer frequency, TF over GST control). In addition, the binding signal in assay [13] is 1.18 fold enrichment (6-mer frequency, TF over GST control); in assay [14], 1.23 fold enrichment (6-mer frequency, TF over GST control); in assay [15], 1.24 fold enrichment (6-mer frequency, TF over GST control); in assay [16] it was 1.32 fold enrichment (6-mer frequency, TF over GST control); in assay [17], 1.25 fold enrichment (6-mer frequency, TF over GST control); in [18], 1.18 fold enrichment (6-mer frequency, TF over GST control).

The values above are taken from PMC7862700, “An all-to-all approach to the identification of sequence-specific readers for epigenetic DNA modifications on cytosine”.
